Sampled rows, rich in hits. Any-hit rate of the full collection: about 28%.
Mac1 fbg inh = inhibitors of human CD11b/CD18 binding to fibrinogen; P05107+P11215; K562 CD11b/CD18 adhesion to fibrinogen, ATPlite luminescence; Mn2+ added to activate the integrin; inhibition, % at 10 µM; 93,000 compounds, 0.54% hits;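 active = primary inhibition of 50% or more at 10 µM, then 40% or more on retest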
CYP2C19 inhib = inhibitors of human CYP2C19 | CYP2C19 Supersomes, luciferin-H EGE luminescence, 30 min | AID 778 | inhibition, % at 5 µM | 96,000 compounds, 21% hits;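 active = CYP2C19 inhibition above a set limit at 5 µM in the primary screen, cut at about 50% in these data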;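 note: plate controls were negative control wells for no effect and 2.5 mM tranylcypromine positive control for full effect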
CYP2C9 act = CYP2C9 (human) activation. P11712. activation factor at 5 µM. recombinant CYP2C9, luciferin-H conversion, luminescence; hits give high values; factor 1 = untreated enzyme, 0 = blocked. AID 1024. 96,000 compounds, 1.4% hits;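 active = activation factor of 2 or more for CYP2C9 at a 5 µM dose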;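 note: 0 = sulfaphenazole-blocked wells and 1 = vehicle-only wells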
Target sequence (P11712 whole entry, looked up): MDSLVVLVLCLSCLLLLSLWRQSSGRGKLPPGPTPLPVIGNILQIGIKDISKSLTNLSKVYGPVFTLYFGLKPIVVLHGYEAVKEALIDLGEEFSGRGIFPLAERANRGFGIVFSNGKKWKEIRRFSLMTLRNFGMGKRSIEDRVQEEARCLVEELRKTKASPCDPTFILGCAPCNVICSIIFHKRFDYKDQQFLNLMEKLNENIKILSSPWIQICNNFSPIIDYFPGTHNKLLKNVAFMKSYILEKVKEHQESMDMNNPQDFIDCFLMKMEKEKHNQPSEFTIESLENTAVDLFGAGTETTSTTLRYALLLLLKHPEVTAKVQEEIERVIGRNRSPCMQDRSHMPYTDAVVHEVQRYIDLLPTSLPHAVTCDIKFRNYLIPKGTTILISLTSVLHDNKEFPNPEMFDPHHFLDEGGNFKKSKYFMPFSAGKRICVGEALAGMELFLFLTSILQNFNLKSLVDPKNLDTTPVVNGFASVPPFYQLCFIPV
CYP2C19 act = cytochrome P450 2C19 (human) activation; AID 1025; 96,000 tested, under 10 active; recombinant CYP2C19, luciferin-H EGE luminescence; hits give high values; 0 = fully inhibited enzyme, 1 = untreated enzyme; activation factor at 5 µM; P33261;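 active = activation factor of at least 2 at 5 µM in the primary screen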;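 note: 0 = wells with 2.5 mM tranylcypromine and 1 = vehicle-only wells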
CD11b adhes enh = enhancers of human CD11b/CD18 binding to fibrinogen; activation, % at 10 µM; 93,000 compounds, 0.07% hits; AID 1499; K562 CD11b/CD18 adhesion to fibrinogen, ATPlite luminescence;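 active = 10 µM primary screen giving 50% or more activity, confirmed by 40% or more on retest at that dose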
CYP2C9 inh = blocks human cytochrome P450 2C9; P11712; AID 777; 96,000 compounds, 20% hits; CYP2C9 Supersomes, luciferin-H conversion, luminescence; inhibition, % at 5 µM;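 active = blocking of liver enzyme CYP2C9 beyond about 50% at 5 µM, limit read from the data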
* marks the source's active call; other numbers are inactive results.

Brc1ccccc1Cn1c(-c2cscn2)nc2ccccc21 was read as Mac1 fbg inh -34.1, CYP2C19 inhib 55.8*, CYP2C9 act 0.8, CYP2C19 act 0.4, CD11b adhes enh 0.0 and CYP2C9 inh 15.4.
COC(=O)c1cn(CCOc2ccc(C)cc2)c2ccccc12 was read as Mac1 fbg inh 8.6, CYP2C19 inhib 68.7*, CYP2C9 act 0.3, CYP2C19 act 0.3, CD11b adhes enh 2.4 and CYP2C9 inh 70.4*.
`CC1CCc2nc(NC(=O)CN3CCN(c4ccc(F)cc4)CC3)sc2C1` (centres undefined) gave Mac1 fbg inh 23.7, CYP2C19 inhib 6.4, CYP2C9 act 0.8, CYP2C19 act 0.9, CD11b adhes enh -2.3 and CYP2C9 inh 16.1.
CC(C)(Oc1cccc2ccccc12)C(=O)O was read as Mac1 fbg inh 0.0, CYP2C19 inhib 4.7, CYP2C9 act 1, CYP2C19 act 1, CD11b adhes enh 3.8 and CYP2C9 inh 4.0.
`O=C(COc1ccc(-c2nnco2)cc1)N1CCN(S(=O)(=O)c2ccccc2)CC1` gave Mac1 fbg inh 3.0, CYP2C19 inhib 84.0*, CYP2C9 act 0.3, CYP2C19 act 0.2, CD11b adhes enh -3.0 and CYP2C9 inh 67.0*.
For CS(=O)(=O)N(CCc1ccccc1)CC(=O)NCc1ccco1 the results were Mac1 fbg inh -10.7, CYP2C19 inhib 65.5*, CYP2C9 act 0.9, CYP2C19 act 0.3, CD11b adhes enh -0.5 and CYP2C9 inh 11.6.
OC(CN1CCCCC1)Cn1c(C(F)(F)F)nc2ccccc21 (centres undefined) was read as Mac1 fbg inh -26.1, CYP2C19 inhib -2.4, CYP2C9 act 1.1, CYP2C19 act 1, CD11b adhes enh -2.9 and CYP2C9 inh -12.3.
Screening CCN(CC)CCCN1C(=O)C(=O)/C(=C(/O)c2ccc(OC)c(Cl)c2)C1c1ccco1 (centres undefined) returned Mac1 fbg inh 13.0, CYP2C19 inhib -8.7, CYP2C9 act 1, CYP2C19 act 1.1, CD11b adhes enh 0.5 and CYP2C9 inh 1.3.
Screening Cc1ccc(Cl)cc1N1CCN(C(=O)C2CCN(S(=O)(=O)c3cnc[nH]3)CC2)CC1 returned Mac1 fbg inh -17.7, CYP2C19 inhib 23.1, CYP2C9 act 0.7, CYP2C19 act 0.8, CD11b adhes enh -0.6 and CYP2C9 inh 29.3.
For CCOc1ccc(S(=O)(=O)c2c(C(=O)c3ccccc3)cnc3cc4c(cc23)OCCO4)cc1 the results were Mac1 fbg inh 5.2 and CD11b adhes enh 3.7.
`Cc1sc2nc(SCc3nc4ccccc4[nH]3)n(Cc3ccco3)c(=O)c2c1C` gave Mac1 fbg inh 2.3, CYP2C19 inhib 17.3, CYP2C9 act 0.2, CYP2C19 act 0.8, CD11b adhes enh 39.0 and CYP2C9 inh 78.1*.
COc1ccc(C(=O)Cn2nnc(-c3cccs3)n2)cc1 was read as Mac1 fbg inh 22.2, CYP2C19 inhib 37.5, CYP2C9 act 1, CYP2C19 act 0.6, CD11b adhes enh -0.2 and CYP2C9 inh -2.0.
`O=C(NC1=NCCS1)c1sc2ccccc2c1Cl` gave Mac1 fbg inh -20.8, CYP2C19 inhib 20.5, CYP2C9 act 1.1, CYP2C19 act 0.8, CD11b adhes enh -2.7 and CYP2C9 inh -13.6.
COc1ccc(OC)c(NC(=O)CSC2=C(C#N)C(c3ccco3)C3=C(CCCC3=O)N2)c1 (centres undefined) was read as Mac1 fbg inh -5.6, CYP2C19 inhib 83.9*, CYP2C9 act 0.1, CYP2C19 act 0.2, CD11b adhes enh -5.2 and CYP2C9 inh 86.2*.
For COCCNC(=O)c1onc(CSc2ccc(C)c(C)c2)c1C(=O)O the results were CYP2C19 inhib 32.9, CYP2C9 act 0.8, CYP2C19 act 0.7 and CYP2C9 inh 23.6.
`COc1ccc(-c2cnn3c4c(c(C)nc23)CCN4C(C)C)cc1OC` gave Mac1 fbg inh -2.4, CYP2C19 inhib -7.7, CYP2C9 act 0.9, CYP2C19 act 1.1, CD11b adhes enh 4.6 and CYP2C9 inh 7.8.
Cc1ccc(-n2c(SCC(=O)OC(C)C)nnc2-c2ccco2)cc1 was read as Mac1 fbg inh 4.7, CYP2C19 inhib 23.1, CYP2C9 act 2.3*, CYP2C19 act 0.8, CD11b adhes enh -3.4 and CYP2C9 inh -130.0.
`CC(=O)N(NC(=O)c1ccc(C)cc1)C1CC(=O)N(c2ccccc2Cl)C1=O` (centres undefined) gave Mac1 fbg inh -8.4 and CD11b adhes enh 1.5.
For CCOc1cc(S(=O)(=O)Nc2ccccn2)ccc1F the results were Mac1 fbg inh -7.7, CYP2C19 inhib 21.2, CYP2C9 act 1.3, CYP2C19 act 0.8, CD11b adhes enh 5.8 and CYP2C9 inh -26.2.
Screening COc1ccc(N(CC(=O)Nc2cc(C)on2)S(=O)(=O)c2cc(C)ccc2C)cc1 returned Mac1 fbg inh -0.8, CYP2C19 inhib 98.1*, CYP2C9 act 0, CYP2C19 act 0, CD11b adhes enh -2.5 and CYP2C9 inh 95.4*.
CCOC(=O)c1c(C)[nH]c(C(=O)COC(=O)CCC(=O)c2ccc3c(c2)OCCO3)c1C was read as Mac1 fbg inh -1.4, CYP2C19 inhib 6.4, CYP2C9 act 0.6, CYP2C19 act 0.9, CD11b adhes enh 2.7 and CYP2C9 inh 43.4.
For CCOC(=O)N1CCN(C(=O)COc2ccc(S(=O)(=O)NCC(C)C)cc2C)CC1 the results were Mac1 fbg inh 12.5, CYP2C19 inhib 17.6, CYP2C9 act 0.4, CYP2C19 act 0.8, CD11b adhes enh 3.9 and CYP2C9 inh 61.5*.
For COc1ccc(CSC(=N)N)cc1[N+](=O)[O-] the results were Mac1 fbg inh -42.8, CYP2C19 inhib 51.3*, CYP2C9 act 0.4, CYP2C19 act 0.5, CD11b adhes enh 0.2 and CYP2C9 inh 61.7*.
`CC(=O)Nc1ccc(S(=O)(=O)N2CCc3c(Cl)cccc3C2)cc1` gave Mac1 fbg inh -12.5, CYP2C19 inhib 64.6*, CYP2C9 act 2.7*, CYP2C19 act 0.4, CD11b adhes enh -2.5 and CYP2C9 inh -168.7.
Screening Cc1ccc(C(=O)Nc2sc(C)c(-c3ccccc3)c2C(N)=O)cc1[N+](=O)[O-] returned Mac1 fbg inh 16.5, CYP2C19 inhib 8.7, CYP2C9 act 0.6, CYP2C19 act 0.9, CD11b adhes enh -1.8 and CYP2C9 inh 40.5.
O=C(O)CC1=C(O)C(=O)N(c2ccccc2)C1c1ccccc1 (centres undefined) was read as Mac1 fbg inh -0.4, CYP2C19 inhib 8.2, CYP2C9 act 1.1, CYP2C19 act 0.9, CD11b adhes enh 0.6 and CYP2C9 inh -8.7.

From PubChem BioAssay
